# Compounds with a hit are over-represented: about 1.7% of the library has one in this group of screens.
# GLP1R ag: qHTS of GLP-1 Receptor Agonists | Potency, µM (doses to about 45.6 µM), for inactives: top-dose activation, actives largely listed as activators | Glucagon-like peptide 1 receptor (Homo sapiens), P43220 | AID 624172, 2012 | 0.007% of 380,000 active | HEK293 GLP-1R CRE-luciferase, luminescence, 4-6 h; cells express a hypersensitive GLP-1R form; note: % of control where 0% means no effect
# Target sequence (P43220 whole entry, looked up): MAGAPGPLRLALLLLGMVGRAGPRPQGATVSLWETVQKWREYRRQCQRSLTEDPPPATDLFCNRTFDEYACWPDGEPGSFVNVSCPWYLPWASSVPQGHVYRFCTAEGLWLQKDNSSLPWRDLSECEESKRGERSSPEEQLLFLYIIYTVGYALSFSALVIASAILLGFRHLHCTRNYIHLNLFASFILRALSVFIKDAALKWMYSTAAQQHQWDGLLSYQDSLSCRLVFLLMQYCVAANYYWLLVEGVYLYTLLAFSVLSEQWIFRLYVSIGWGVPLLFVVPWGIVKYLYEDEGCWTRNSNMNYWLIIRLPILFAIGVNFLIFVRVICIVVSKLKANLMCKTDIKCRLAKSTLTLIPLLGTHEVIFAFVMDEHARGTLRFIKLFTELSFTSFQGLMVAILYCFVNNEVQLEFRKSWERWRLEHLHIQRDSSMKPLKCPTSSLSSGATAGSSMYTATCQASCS
# HEK293 tox: qHTS of GLP-1 Receptor Inverse Agonists: Cytotox Screen | HEK293 cAMP-luciferase reporter cells, luminescence, 24 h | Potency, µM (highest dose often 38.3 µM), without a hit: at the highest dose activity change, negative = inhibition, most hits filed as inhibitors | 0.13% of 410,000 active;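 note: loss of luciferase light is scored as toxicity; % is set by controls: 0 for no effect and ±100 for the full control effect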
#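 Cells in DMEM/10% Nu serum/1% pen-strep, 1536-well format. Pre-incubated 12 h, dosed with 23 nL compound, incubated a further 24 h. Luciferase detection, 12 min at room temp, luminescence.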
# GLP1R inv ag: qHTS of GLP-1 Receptor Inverse Agonists (Inhibition Mode). Glucagon-like peptide 1 receptor (Homo sapiens), P43220. HEK293 GLP-1R CRE-luciferase, luminescence, 24 h; GLP-1R form is constitutively active. AID 624417, 2012. 1.6% of 410,000 active. Potency, µM (doses to about 38.3 µM), without a hit: top-dose activity change, negative = inhibition, usual class: inhibitors; note: % is set by controls: 0 for no effect and ±100 for the full control effect; nearly all actives have a fitted effect of over 55% in size
#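 Cells are plated, allowed 12 hours at 37 deg C, then treated with compounds for 24 hr before luciferase detection reagent is added and luminescence is read after 12 min at room temperature. The HEK293 line carries constitutively active GLP-1R with a cAMP-responsive reporter.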
# * = called active by the depositor; i = inactive; u = inconclusive; x = not tested or not shown; [ ] = remark or other dose. Calls come from the whole dose curve; as a rule, active = well fitted curve in the direction sought with a large enough effect; inconclusive = small, poorly fitted or top-dose-only effect, or another doubt; inactive = no such curve, though single readings can be large; an effect the other way counts as inactive or inconclusive. Potency is the fitted concentration of half-maximal effect.
SMILES,GLP1R ag,HEK293 tox,GLP1R inv ag
COc1ccccc1N1CCN(C(=O)c2ccc(COc3cccc4c3OC(C)(C)C4)cc2)CC1,-20%,10%,7.1µM*
C#CCN(C[C@@H]1[C@@H](OC(=O)Nc2cccs2)[C@@H](OC(=O)Nc2cccs2)Cn2c(=O)ccc(=O)n21)S(=O)(=O)c1ccc(C)cc1,-8%,u,2.8µM*
O=C(Nc1cccc(Cl)c1)c1ccc2nc(Cc3ccccc3)oc2c1,x,u,10µM*
O=C(c1cc2sccc2n1Cc1ccccc1)N1CCCc2ccccc21,0%,-3%,10µM*
Cc1noc(C)c1S(=O)(=O)N1CCCC(C(=O)NCc2ccccc2Cl)C1 (stereo not given),11%,-1%,17%
COc1ccccc1-c1cc2nc(C)cc(C)n2n1,13%,-15%,18%
CCN(C(=O)c1cccc(S(=O)(=O)N(C)C)c1)C12CC3CC(CC(C3)C1)C2,13%,-23%,u
CC(OC(=O)c1oc2ccccc2c1COc1ccccc1)C(=O)NC(N)=O (stereo not given),22%,0%,-21%
CCN(CC)c1ccc(NC(=O)C2CC3CCC2C3)cc1 (stereo not given),0%,-15%,7.9µM*
CCN(c1ccccc1)S(=O)(=O)c1ccc(Cl)c(NC(=O)CN(C)Cc2cccc(F)c2)c1,13%,5%,5µM*
CCOc1cccc(C(=O)Nc2ccc(S(=O)(=O)N(Cc3ccccc3)c3ccccc3)cc2)c1,x,2%,3.2µM*
CCOc1ccccc1C1N=C(c2ccc(OC)cc2)CC(c2ccccc2O)N1 (stereo not given),-12%,0%[0.307 µM],11%[0.307 µM]
O=C(/C(=C\c1ccccc1)c1nc2ccccc2[nH]1)c1ccc(Cl)cc1,9%,u,u
COc1cc2c(cc1NC(=O)c1ccccc1C)n(C)c(=O)n2C,8%,-2%,10%
COCCCNC(=O)c1cccc2c(-c3ccc(OC)cc3C)coc12,0%,-9%,u
O=[N+]([O-])c1ccc(N/N=C2\CC3CC=CC23)c([N+](=O)[O-])c1 (stereo not given),17%,6%,-10%
CCN(CC)C(=O)c1sc2c(c1C)c(=O)n(-c1ccc(C)c(C)c1)c(=O)n2Cc1cccc(Cl)c1,x,0%,5µM*
O=C(c1c[nH]c2ccccc2c1=O)N1CCCCCC1,5%,7%,26%
CC(C)Oc1cc(F)ccc1-c1cc(C(=O)Nc2ccc(C(C)C)cc2)[nH]n1,4%,-3%,u
CC1CCN(S(=O)(=O)c2ccc3c(c2)N(CC(=O)NC(C)c2ccccc2)C(=O)CS3)CC1 (stereo not given),x,6%,-30%
Cc1ccc(NC(=O)CNCc2ccccc2Cl)cc1S(=O)(=O)N(C)C,9%,16%,-20%
COC(=O)c1cccc(NC(=O)/C=C/c2ccc3c(c2)OCO3)c1,-19%,-21%,3.5µM*
CCN(CC)C(=O)Cn1c(SCCOc2ccc(Cl)cc2)nc2ccccc21,x,-13%,u
COC(=O)c1ccc(C(=O)OC)c(NC(=O)CCC(=O)O)c1,-4%,0%,4%
CCOC(=O)c1c(C)c(C)n(Cc2cccc(OC)c2OC)c1C,10%,10%,u
SMILES,GLP1R ag,HEK293 tox,GLP1R inv ag
Cc1ccc(S(=O)(=O)N2CCCCC2)cc1C(=O)Nc1ccc(N2CCOCC2)cc1,-15%,45%,-12%
O=C(CSc1nnnn1-c1cccc2ccccc12)Nc1ccc(C(=O)O)cc1,-5%,-21%,13%
Cc1cccc(N2CCN(C(=O)c3ccc(NC(=O)c4nsc5ccccc45)cc3)CC2)c1C,x,3%,-2%
S=C(Nc1ccc(Cl)cc1)NC1CC2CCCC(C1)N2C1CC1 (stereo not given),-2%,-13%,u
CC1CCCC(C)N1C(=O)COC(=O)Cc1ccc(F)cc1 (stereo not given),6%,12%,0%
C=CC[C@H](CC(=O)NCCO)C(=O)N[C@H](COC(=O)[C@@H](CC=C)Cc1ccc(F)cc1)Cc1ccccc1,4%,u,10µM*
O=C(O)c1cccc2c1-c1ccc(Cl)cc1C2,5%,17%,3%
CCC/C(=C1/c2ccccc2C(=O)N1c1ccccc1)c1ccc2c(c1)OCCO2,8%,-10%,u

# High-throughput results: PubChem BioAssay, National Center for Advancing Translational Sciences (NCATS)
